Source: PubChem BioAssay (National Center for Advancing Translational Sciences (NCATS))
In the library only some 22% were active in any assay of this set; here they are far more common.
LmPK inh = LmPK (Leishmania mexicana) enzyme inhibition; Q27686; purified LmPK, Kinase-Glo ATP luminescence, 1 h; Potency, µM (titrated, usually from 57.5 µM), inactives show at the highest dose activity change, negative = inhibition, usual class: inhibitors; 0.37% of 290,000 active; note: potency is the fitted concentration of half-maximal effect; % is set by controls: 0 for no effect and ±100 for the full control effect
Target sequence (Q27686 whole entry, looked up): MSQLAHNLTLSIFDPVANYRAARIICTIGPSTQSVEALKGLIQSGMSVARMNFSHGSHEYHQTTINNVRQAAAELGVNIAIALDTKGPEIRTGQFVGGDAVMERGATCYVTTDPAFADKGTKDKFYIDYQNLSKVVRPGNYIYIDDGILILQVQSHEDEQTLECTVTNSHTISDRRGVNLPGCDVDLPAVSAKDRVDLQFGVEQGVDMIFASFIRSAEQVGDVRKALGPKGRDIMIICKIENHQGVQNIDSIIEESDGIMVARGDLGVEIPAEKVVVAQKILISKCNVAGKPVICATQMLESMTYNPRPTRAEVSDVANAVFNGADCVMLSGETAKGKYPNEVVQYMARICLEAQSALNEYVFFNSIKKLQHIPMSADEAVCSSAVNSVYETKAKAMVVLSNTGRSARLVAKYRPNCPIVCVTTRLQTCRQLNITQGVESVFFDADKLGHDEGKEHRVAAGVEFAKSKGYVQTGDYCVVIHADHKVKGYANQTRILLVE
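Pyruvate kinase activity monitored as ATP production (luciferase luminescence). Conditions: 0.1 nM enzyme, 0.5 mM PEP, 0.1 mM ADP, 1 h, RT; normalized against uninhibited and no-enzyme wells.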
Pf growth 96h = P. falciparum growth inhibition at 96 hour, primary screen for plastid delayed-death inhibitors; P. falciparum luciferase reporter growth, 96 h; Potency, µM (series often up to 28.7 µM), without a hit: at the top dose activity change, negative = inhibition, usual class: inhibitors; 6.9% of 320,000 active; AID 504834; note: potency is the fitted concentration of half-maximal effect; % is set by controls: 0 for no effect and ±100 for the full control effect
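P. falciparum expressing integrated firefly luciferase grown in erythrocytes (2% hematocrit, 0.05% parasitemia final) with compounds for 96 hours at 37 C, 5% CO2. Growth inhibition read as loss of luminescence after adding luciferase detection reagent.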
Pf growth 48h = inhibits P. falciparum growth in the first generation, 48 h | P. falciparum luciferase growth in erythrocytes, 48 h | Potency, µM (titrated, usually from 28.7 µM), without a hit: at the highest dose activity change, negative = inhibition, hits mostly inhibitors | 5.9% of 310,000 active; note: potency is the fitted concentration of half-maximal effect; % is set by controls: 0 for no effect and ±100 for the full control effect
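Luminescence readout; reporter = integrated firefly luciferase in P. falciparum. RBC culture at 2% hematocrit, 0.1% parasitemia final, 37 C/5% CO2; decreased signal taken as growth inhibition.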
Shiga inhibitor = Shiga toxin inhibition. Vero cells, Shiga toxin protein synthesis inhibition reporter. inhibition, % at 38.7 µM. 9.2% of 290,000 active; in the data active = inhibition mostly above about 28%, no sharp cut-off; inactive = mostly below about 43%; note: 0% is about no effect
CHX counter = counter-screen hit for Shiga toxin inhibitors, cycloheximide; cell reporter, cycloheximide protein synthesis inhibition counterscreen; max response, %; 12% of 300,000 active; AID 2314; in the data active = max response mostly above about 13%, no sharp cut-off; inactive = mostly below about 14%; note: read at 38.3 µM for the half of the compounds with a filed dose; 0% is about no effect
* hit, by the source's call; i = inactive; u = inconclusive; x = no result given; + = active, no number. Unless noted, calls come from the whole dose curve; as a rule, active = well fitted inhibition curve with a large enough effect; inconclusive = small, poorly fitted or top-dose-only effect, or another doubt; inactive = no such curve, though single readings can be large or run the other way.

SMILES	LmPK inh	Pf growth 96h	Pf growth 48h	Shiga inhibitor	CHX counter
CCn1nc(C)c(/C=N/NC(=S)Nc2ccc(Cl)cc2Cl)c1C	7%	u	-16%	+	11
NC(=O)C1CCCN(C(=S)Nc2ccccc2)C1 (stereo not drawn)	0%	26%	-2%	-10	-3
Cn1c(N)c(S(=O)(=O)N2CCN(c3ccccc3F)CC2)c(=O)n(C)c1=O	-8%	27%	-9%	1	-4
C=CCN1C[C@@H](C)N(C(c2ccc(C(=O)N(CC)CC)cc2)c2cccc(OC)c2)C[C@@H]1C (stereo partly drawn)	x	7%	1.7µM*	x	x
O=C(Cn1cnc2c(cnn2-c2ccccc2Cl)c1=O)N1CCc2ccccc21	-1%	x	u	-6	-3
CCS(=O)(=O)N1CCC(C(=O)Nc2ccc3c(c2)CCC3)CC1	-5%	u	-18%	-16	-4
CC(Nc1nc(N2CCN(S(C)(=O)=O)CC2)nc2ccccc12)c1ccccc1 (stereo not drawn)	6%	u	7.4µM*	-7	-2
COc1cccc(C(=O)NCC(=O)OCC(=O)Nc2cc(OC)c([N+](=O)[O-])cc2C)c1	3%	15%	8%	8	-2
CCOC(=O)C1Oc2ccccc2C(c2ccc(C)cc2)=C1C(=O)OC (stereo not drawn)	x	x	x	i	19*
O=[N+]([O-])c1ccc(Sc2ncccn2)c([N+](=O)[O-])c1	3%	3.3µM*	13µM*	-4	-2
O=C(Nc1ccc(Cl)cc1)c1ccc(Br)cc1F	-8%	138%	125%	86*	44*
Cc1cc(-c2nnc3n2N=C(c2ccc(-c4ccccc4)cc2)CS3)n[nH]1	2%	u	10µM*	5	6
Cc1ccc(S(=O)(=O)N2CCN(CCC#N)CC2)cc1	6%	82%	51%	-6	8
CCOc1ccc(C(C(=O)Nc2ccc(F)cc2)N(C(=O)Cn2nnc3ccccc32)C2CC2)cc1 (stereo not drawn)	-2%	4.7µM*	u	3	8
CC(Sc1nnc(-c2cccs2)n1N)C(=O)NCC1CCCO1 (stereo not drawn)	x	-1%	28%	x	x
COc1ccccc1N(C(C)=O)c1nc(C)cc(C)c1C#N	-12%	9.3µM*	-19%	2	-3
COc1ccc(C2CC(c3ccccc3OC(C)=O)=NN2C(=O)/C=C/c2ccccc2)cc1OC (stereo not drawn)	0%	u	2.6µM*	-5	3
Brc1ccccc1-c1nnc(COc2ncnc3c2cnn3-c2ccccc2)o1	5%	34%	39%	9	7
CCOc1ccccc1NC(=O)COC(=O)c1cnc(C)cn1	x	15%	13%	x	x
COc1ccc(C(C)=O)cc1CN1C(=O)NC2(CCCCCCC2)C1=O	-2%	8%	32%	-1	5
O=C(c1cccc(C(F)(F)F)c1)C1CCCN(C(=O)CN2CCOC2=O)C1 (stereo not drawn)	-5%	-1%	1%	17	11
Cc1csc2c(N3CCCCC3)ncnc12	0%	20%	36%	44	30*
C=C(C)c1cccc(C(C)(C)NC(=O)NNC(=O)c2ccccc2O)c1	2%	-1%	1%	1	5
COc1ccc(C=O)cc1O	0%	-8%	9%	0	-7
Cn1ccnc1SCC(=O)NC1CC1	-5%	x	0%	-11	-7
SMILES	LmPK inh	Pf growth 96h	Pf growth 48h	Shiga inhibitor	CHX counter
Cc1onc(-c2ccccc2)c1-c1n[nH]c(=S)n1-c1ccccc1Cl	18µM*	27%	-4%	-15	-6
O=C(NCCCCN1CCN(c2cccc(Cl)c2Cl)CC1)c1ccc2c(c1)Cc1ccccc1-2	x	x	x	-1	12
Cc1ccc(N2CC(C(=O)N3CCCc4ccccc43)CC2=O)cc1 (stereo not drawn)	1%	x	-19%	24	8
Cc1ccc(N(CC(=O)NCC2CCCO2)S(=O)(=O)c2ccccc2)c(C)c1 (stereo not drawn)	4%	32%	14%	12	-2
COc1ccc(C2C3=C(N=C4SCC(=O)N42)c2ccccc2CC3)cc1 (stereo not drawn)	-10%	12µM*	u	76*	39*
Cc1ccccc1NC(=O)C1C2CCCC1C2c1ccccc1 (stereo not drawn)	-3%	u	-18%	-14	-3
Cc1ccccc1N1CCN(C(=O)CCN2C(=O)c3ccccc3C2=O)CC1	-2%	75%	6%	49*	23*
S=C(NCC1CCCO1)N1CCN(c2ccccc2)CC1 (stereo not drawn)	-10%	4.7µM*	31%	-5	-3
CCc1ccccc1NC(=S)/N=C(\N)Nc1nc(C)c2cc(C)ccc2n1	2%	u	2.9µM*	11	3
Cc1ccc(-c2nnc3n2N=C(c2ccccc2Br)CS3)cc1	-1%	-1%	12µM*	-14	1
CCC(=O)Nc1nnc(S(=O)(=O)N2CCCCCC2)s1	-4%	4%	17%	-5	-1
COc1ccc(NC(=O)c2cccn(CC=C(C)C)c2=O)cc1	8%	40%	169%	58*	40*
O=C(CSc1nnc(-c2cccs2)o1)N1CCCCC1	1%	u	x	113*	48*
CCOC(=O)N1CCN(c2ccc(S(=O)(=O)N3CCC(C)CC3)cc2[N+](=O)[O-])CC1	x	9.3µM*	10µM*	x	x
CC(C)(O)C#CC#CCN1CCOCC1	4%	10µM*	7%	-5	1
COc1ccccc1-c1nnc2sc(-c3ccc(N(C)C)cc3)nn12	1%	12µM*	u	-26	-3
O=c1c2ccccc2nc(-c2ccccc2)n1-c1ccccc1O	-2%	u	u	12	1
CCOC(=O)CC(NC(=O)c1cc2cccc(OC)c2oc1=O)c1ccc(OC)cc1 (stereo not drawn)	-3%	15%	12%	102*	44*
COc1cc(C)ccc1OCc1cc(C(=O)NCCN2CCOCC2)no1	4%	-13%	24%	76*	67*
CCC(=O)Nc1cccc(-c2ccc(N3CCN(C)CC3)nn2)c1	-6%	105%	142%	74*	16*
CCOC(=O)c1nc2c(ccc3ccccc32)cc1C	-4%	44%	39%	42*	17*
COc1ccc(C2CC(c3ccc(Br)cc3)=NN2C(=O)CCC(=O)O)cc1OC (stereo not drawn)	-5%	97%	-23%	14	-3
